Assay results reported in PubChem BioAssay.
Calls of active or inactive are those of the source.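 How the source made its calls, unless noted: active means inhibition above 20% together with a positive visual image hit; inconclusive means visual image hit but inhibition not above 20%; inactive means no visual image hit.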

How the values were obtained:
[1] = inhibitors of TNFa-induced NFkB p65 translocation, primary screen, imaging, HUVEC, MLSMR starter and 10KST1 sets (AID 438); conditions: HUVEC TNFa-induced p65 nuclear translocation; cell count: measured here: nuclei count (cytotoxicity indicator), at 2.08 µM; inhibition: at 2 µM, stronger effect = higher value, 0% TNFa-plus-vehicle, 100% no-TNFa wells;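 further: compound added about 3h40 before a 20 min TNFalpha stimulation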;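 on inhibition: signal is the nuclear over cytoplasmic p65 intensity ratio per well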
[2] = inhibitors of mutant huntingtin aggregation, primary screen, imaging, exon1htt(103Q)mCFP cells, high-content imaging (AID 483;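 active means visual image review flags a hit and inhibition of aggregation exceeds 20%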;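 further: compound exposure lasted 3 days before fixation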;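 on nuclei count: percent of the per-plate median nuclei count of sample wells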); conditions: exon1htt(103Q)mCFP cell line, aggregate imaging, at 2 µM; inhibition of aggregation: stronger effect = higher value; nuclei count: measured here: cell count, toxicity
[3] = inhibitors of E-selectin induction by TNFa, primary screen, imaging, HUVEC, immunofluorescence, MLSMR starter and 10KST1 sets (AID 487;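 active means visually confirmed hit in the image check and inhibition above 20%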;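 on inhibition: signal is fraction of cell area covered by stained E-selectin grains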;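 on nuclei count: 100% = median nuclei count of all wells on the same plate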); conditions: HUVEC TNFalpha-induced E-selectin immunofluorescence imaging, at 2 µM; inhibition: stronger effect = higher value; nuclei count: measured here: cell number, toxicity
[4] = molecular target: Voltage-gated potassium channel subunit beta-2 (Rattus norvegicus) (UniProt P62483); experiment: KvBeta enzyme negative modulators, primary screen, biochemical, NADPH fluorescence (AID 622;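 active means fluorescence slope higher than the sample average by over 3 SD, cut at about -0.22 in these data, passing the limit was not always enough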;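 further: slope of raw intensity against log time taken from 70 to 1610 s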); conditions: recombinant KvBeta, 4-cyanobenzaldehyde reduction, at 10 µM, stronger effect = higher value
[5] = molecular target: Voltage-gated potassium channel subunit beta-2 (Rattus norvegicus) (UniProt P62483); experiment: KvBeta positive modulators, primary screen, biochemical, NADPH fluorescence (AID 623;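 active means NADPH fluorescence slope more negative than the mean of all samples by about 3 SD, 99.7% confidence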;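 further: fluorescence intensity change per second fitted from 20 to 320 s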); conditions: Recombinant KvBeta, NADPH fluorescence decrease slope, 10 min; at 10 µM; stronger effect = lower value
[6] = molecular target: Alpha-2C adrenergic receptor (Homo sapiens) (UniProt P18825); experiment: modulators of alpha2C/GIRK thallium flux, primary screen, cell-based, HEK293 alpha2C/GIRK1/2 (AID 624;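 active means fluorescence slope after compound addition differing from the mean of all screened samples at 99.7% confidence, in either direction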;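 further: slope of fluorescence ratio to pre-addition baseline per second over 15 to 24 s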); conditions: thallium flux BTC fluorescence, at 10 µM, actives lie on both sides
[7] = inhibitors of Sendai virus-induced IRF3 signaling, primary screen, TLR/RLR signaling modifier project, cell-based, Sendai virus stimulus, luciferase, 10K MLSCN set (AID 602276;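 active means inhibition at or above 50% at 10 µM; inactive means inhibition below 50%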;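 further: firefly luciferase from ISG56 promoter only with Renilla not read in this screen; 0% = Sendai virus plus DMSO and 100% = medium plus DMSO without virus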); conditions: HEK293 RL24 IRF3 luciferase reporter, at 10 µM, stronger effect = higher value
[8] = inhibitors of poly I:C-induced TLR3 signaling, primary screen, cell-based, poly I:C stimulus, luciferase, 10K MLSCN set (AID 602277;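 active means inhibition of the reporter signal at or above 50%; inactive means inhibition below 50%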); conditions: HEK293-TLR3 RL24 IRF3 luciferase reporter, at 10 µM, stronger effect = higher value

Sequence of Alpha-2C adrenergic receptor (Homo sapiens) (P18825 whole entry, looked up): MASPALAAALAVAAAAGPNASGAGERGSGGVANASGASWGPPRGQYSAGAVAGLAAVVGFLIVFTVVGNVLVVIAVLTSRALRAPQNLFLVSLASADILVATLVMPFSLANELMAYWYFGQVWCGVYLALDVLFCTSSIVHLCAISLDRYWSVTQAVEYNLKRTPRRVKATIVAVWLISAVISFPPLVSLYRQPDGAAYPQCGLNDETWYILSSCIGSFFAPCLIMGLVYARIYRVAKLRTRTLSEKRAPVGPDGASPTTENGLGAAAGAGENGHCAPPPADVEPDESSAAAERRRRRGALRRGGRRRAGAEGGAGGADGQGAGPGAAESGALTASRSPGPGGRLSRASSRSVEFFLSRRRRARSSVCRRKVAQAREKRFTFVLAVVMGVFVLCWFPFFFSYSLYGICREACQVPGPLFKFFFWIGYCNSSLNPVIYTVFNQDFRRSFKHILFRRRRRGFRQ
Sequence of Voltage-gated potassium channel subunit beta-2 (Rattus norvegicus) (P62483 whole entry, looked up): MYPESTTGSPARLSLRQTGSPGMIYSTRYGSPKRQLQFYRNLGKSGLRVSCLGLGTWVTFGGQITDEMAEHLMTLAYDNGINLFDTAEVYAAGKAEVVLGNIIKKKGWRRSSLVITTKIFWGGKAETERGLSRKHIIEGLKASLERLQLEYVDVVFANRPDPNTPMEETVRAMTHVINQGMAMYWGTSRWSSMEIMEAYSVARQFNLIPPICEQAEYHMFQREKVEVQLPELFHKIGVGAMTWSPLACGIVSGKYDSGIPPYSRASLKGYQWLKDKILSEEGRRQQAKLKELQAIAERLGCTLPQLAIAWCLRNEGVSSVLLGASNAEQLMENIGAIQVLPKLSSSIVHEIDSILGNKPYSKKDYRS

| SMILES | cell count [1] | inhibition [1] | inhibition of aggregation [2] | nuclei count [2] | inhibition [3] | nuclei count [3] | fluorescence slope [4] | NADPH fluorescence slope [5] | slope [6] | inhibition [7] | inhibition [8] |
| --- | --- | --- | --- | --- | --- | --- | --- | --- | --- | --- | --- |
| CCN(CC)CCOc1cccc(C(C)C)c1 | 657 | -5.3% (inactive) | -2.7% (inactive) | 104% | 1.1% (inactive) | 76.3% | -0.393 (inactive) | -7.6e-05 (inactive) | 0.00629 (inactive) | 6.62% (inactive) | 13.5% (inactive) |
| CCOC(=O)c1sc2nc(NC(=O)C(C)(C)C)sc2c1C | 600 | 16.7% (inactive) | -3.3% (inactive) | 112% | -25.6% (inactive) | 104% | -0.496 (inactive) | -2.5e-05 (inactive) | 0.00604 (inactive) | -20.5% (inactive) | -150% (inactive) |
| CCCS(=O)(=O)N1CCN(Cc2ccc(OCc3ccccc3)c(OC)c2)CC1 | 247 | -5% (inactive) | 9.9% (inactive) | 79.6% | -25.9% (inactive) | 101% | -0.549 (inactive) | -4.2e-05 (inactive) | 0.0062 (inactive) | -20.2% (inactive) | -19.3% (inactive) |
| Cc1cccc(N2CCN(C(=O)Cn3nc(Cc4ccncc4)c4ccccc4c3=O)CC2)c1C | 895 | -5.5% (inactive) | 14.3% (inactive) | 103% | -72% (inactive) | 118% | -0.563 (inactive) | -4.2e-05 (inactive) | 0.00577 (inactive) | 4.52% (inactive) | 5.5% (inactive) |
| CCOc1ccc(S(=O)(=O)N2CCN(C(=O)c3cccn3C)CC2)cc1 | 431 | 2% (inactive) | -7.2% (inactive) | 95.6% | -88.3% (inactive) | 105% | -0.502 (inactive) | -9e-06 (inactive) | 0.00499 (inactive) | 13.9% (inactive) | 19.3% (inactive) |
| O=C(Nc1cccc2ccccc12)N1CCOCC1 | 654 | -3.4% (inactive) | -12% (inactive) | 116% | -33.2% (inactive) | 106% | -0.341 (inactive) | -6.3e-05 (inactive) | 0.00634 (inactive) | 18.7% (inactive) | 23.7% (inactive) |
| Clc1ccc(Nc2ncnc3c2cnn3-c2ccccc2)cc1 | 703 | 0% (inactive) | 19% (inactive) | 95.2% | -14.4% (inactive) | 105% | -0.496 (inactive) | -1.9e-05 (inactive) | 0.0059 (inactive) | -24% (inactive) | -67.8% (inactive) |
| CC(=O)C1=C(C)NC(SCSc2ccccc2)=C(C#N)C1c1cccnc1 (stereo not drawn) | 472 | -0.5% (inactive) | -6.8% (inactive) | 87.9% | -33% (inactive) | 121% | -0.475 (inactive) | -3e-05 (inactive) | 0.00661 (inactive) | 1.86% (inactive) | 0.63% (inactive) |
| COC(=O)CCC(=O)Nc1cccc(Cl)c1 | 205 | 42.5% (active) | 5% (inactive) | 99.2% | -12.1% (inactive) | 94.4% | -0.593 (inactive) | -3.8e-05 (inactive) | 0.00629 (inactive) | 3.5% (inactive) | 17.1% (inactive) |
| COC(=O)c1cc(Br)c(=O)n(-c2ccc(OC)cc2)c1 | 542 | -0.5% (inactive) | -13.6% (inactive) | 108% | 25.8% (inactive) | 112% | -0.503 (inactive) | -3.9e-05 (inactive) | 0.00452 (inactive) | 12.6% (inactive) | 23.2% (inactive) |
| Cc1cc(C)nc(SCC(=O)Nc2ccc(S(=O)(=O)Nc3nccs3)cc2)n1 | 312 | 9% (inactive) | 5.3% (inactive) | 97.6% | -21.2% (inactive) | 116% | -0.383 (inactive) | -5.8e-05 (inactive) | 0.00544 (inactive) | 10% (inactive) | 32.8% (inactive) |
| O=c1oc2ccccc2c2nccnc12 | 410 | 2.1% (inactive) | 2.2% (inactive) | 104% | -5.2% (inactive) | 107% | -0.456 (inactive) | -3.3e-05 (inactive) | 0.00253 (inactive) | 5.7% (inactive) | 27.5% (inactive) |
| CCN(CC)C(=O)c1ccc(CS(=O)(=O)c2ccc(OC)cc2)o1 | 560 | -2% (inactive) | 1.4% (inactive) | 102% | -67.7% (inactive) | 125% | -0.599 (inactive) | -3e-05 (inactive) | 0.00698 (inactive) | -17.1% (inactive) | -10.1% (inactive) |
| COc1ccc(-c2cc3c(=O)n(CC(=O)NC4CCN(Cc5ccccc5)CC4)ncn3n2)cc1 | 296 | 2.8% (inactive) | 0.5% (inactive) | 91.9% | 2.5% (inactive) | 90.8% | -0.404 (inactive) | -4.1e-05 (inactive) | 0.00479 (inactive) | -14.7% (inactive) | -13.3% (inactive) |
| NCCN1CCN(CCN)CC1 | 728 | -10% (inactive) | -4.6% (inactive) | 116% | -23.9% (inactive) | 132% | -0.436 (inactive) | -1.1e-05 (inactive) | 0.00707 (inactive) | 12.2% (inactive) | 18.8% (inactive) |
| Cc1ccc(NC(=O)CN2CC(C)SC2=NC2CCCCC2)cc1 (stereo not drawn) | 519 | 10.1% (inactive) | -7.2% (inactive) | 109% | -38.8% (inactive) | 112% | -0.514 (inactive) | -4.1e-05 (inactive) | 0.00585 (inactive) | 17.3% (inactive) | 13.9% (inactive) |
| Cn1nc(C(=O)N2CCOCC2)c2ccccc2c1=O | 321 | 5.2% (inactive) | 12.2% (inactive) | 109% | -79.4% (inactive) | 130% | -0.43 (inactive) | -3.1e-05 (inactive) | 0.00337 (inactive) | 9.89% (inactive) | 32% (inactive) |
| CCOC(=O)N1CCC(N(C(=O)Nc2cccc(OC)c2)C(C)CC)CC1 (stereo not drawn) | 534 | -4.4% (inactive) | -16.1% (inactive) | 44% | -60.6% (inactive) | 98.9% | -0.513 (inactive) | -3.9e-05 (inactive) | 0.00561 (inactive) | 12.2% (inactive) | 11.5% (inactive) |
| Cn1c(=O)c(=O)n(C)c2cc(S(=O)(=O)N3CCN(c4cccc(C(F)(F)F)c4)CC3)ccc21 | 334 | -2.2% (inactive) | -18.8% (inactive) | 107% | -12.6% (inactive) | 104% | -0.354 (inactive) | 1.2e-05 (inactive) | 0.00616 (inactive) | 1.46% (inactive) | 13.1% (inactive) |
| O=C(CN1C(=O)CSC1=O)N1CCc2ccccc2C1 | 324 | 4.8% (inactive) | 14% (inactive) | 101% | 0.8% (inactive) | 107% | -0.423 (inactive) | -5.1e-05 (inactive) | 0.00367 (inactive) | 6.34% (inactive) | 31% (inactive) |
| Cc1c(C(=O)NCc2cccnc2)oc2ccc(S(=O)(=O)N3CCCCC3)cc12 | 614 | -17% (inactive) | 37.3% (active) | 117% | -47.2% (inactive) | 107% | -0.448 (inactive) | -0.000103 (inactive) | 0.00545 (inactive) | 19.5% (inactive) | 21.4% (inactive) |
| N[C@@H](Cc1ccccc1)c1nnc2sc(SCc3ccccc3)nn12 | 444 | -5.5% (inactive) | -1.7% (inactive) | 84.8% | -15.7% (inactive) | 114% | -0.43 (inactive) | -1.6e-06 (inactive) | 0.00539 (inactive) | 10.2% (inactive) | 98.1% (active) |
| COc1cccc(-c2csc(N3CCN(CC(=O)Nc4ccc5c(c4)OCO5)CC3)n2)c1 | 262 | 3.1% (inactive) | -24.6% (inactive) | 88.4% | -4.3% (inactive) | 91.2% | -0.622 (inactive) | -1.3e-05 (inactive) | 0.00556 (inactive) | -45.8% (inactive) | -62.6% (inactive) |
| COc1ccc(NC(=O)C2CCCN2S(=O)(=O)c2cccc3cccnc23)c(OC)c1 (stereo not drawn) | 645 | -8.6% (inactive) | 2.8% (inactive) | 77.7% | -59.6% (inactive) | 103% | -0.626 (inactive) | 2.3e-06 (inactive) | 0.00652 (inactive) | 1.34% (inactive) | 38.4% (inactive) |
| Cc1ccc(C2Nc3ccccc3-c3nc4ccccc4n32)o1 (stereo not drawn) | 741 | 6.8% (inactive) | 3.8% (inactive) | 88.4% | -26.5% (inactive) | 80.6% | -0.475 (inactive) | -2.2e-05 (inactive) | 0.00364 (inactive) | -46.2% (inactive) | -110% (inactive) |
| CC(C)Cn1c(CN(Cc2ccccc2)Cc2ccccc2)nc2c1c(=O)n(C)c(=O)n2C | 567 | -1% (inactive) | 1.4% (inactive) | 124% | -12.8% (inactive) | 117% | -0.518 (inactive) | -1.8e-05 (inactive) | 0.00724 (inactive) | 9.97% (inactive) | 12.9% (inactive) |
| Cc1cc(Nc2ccc(N3CCC(C)CC3)cc2)n2ncnc2n1 | 426 | -2.4% (inactive) | 6% (inactive) | 103% | -18.3% (inactive) | 115% | -0.602 (inactive) | 7e-05 (inactive) | 0.00396 (inactive) | -6.44% (inactive) | -3.16% (inactive) |
| CCN(CC)C(=O)CSc1nnc([C@@H](N)Cc2ccccc2)o1 | 673 | 1.7% (inactive) | -2.7% (inactive) | 84.3% | -0.8% (inactive) | 96% | -0.499 (inactive) | 1.4e-05 (inactive) | 0.00547 (inactive) | 15.4% (inactive) | 22% (inactive) |
